Active and inactive are the calls of the source. A call without a number means that no potency is given here. Unless noted, calls follow the shape of the dose curve; as a rule, active = well fitted curve in the direction sought with a large enough effect in the repeat runs; inconclusive = weak or mixed curves; inactive = no such curve, though single readings can be large; an effect the other way counts as inactive or inconclusive.
Tests used:
[1] = qHTS assay to identify small molecule antagonists of the thyroid receptor (TR) signaling pathway - cell viability counter screen (AID 743064); also: nearly all actives have a fitted effect of over 50% in size; also: potency is read from the fitted curve at half-maximal effect
How it was run: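 In rat pituitary GH3.TRE-Luc reporter cells co-exposed to compound and 1 nM T3 for 23.5 h, cytotoxicity was assessed with CellTiter-Fluor in the same wells, read by fluorescence.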

[2] = qHTS assay to identify small molecule antagonists of the thyroid receptor (TR) signaling pathway (AID 743065); also: nearly all actives have a fitted effect of over 55% in size; also: potency is read from the fitted curve at half-maximal effect
How it was run: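 GH3.TRE-Luc rat pituitary cells (two TREs driving luciferase) were dosed with compound, then stimulated with 1 nM T3 (final) for 23.5 h at 37 C. ONE-Glo luminescence was the read-out, with CellTiter-Fluor fluorescence as the cytotoxicity counter-screen.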

[3] = test system: thyroid hormone receptor (rat, GH3 cells); assay: qHTS assay to identify small molecule agonists of the thyroid receptor (TR) signaling pathway (AID 743066; calls by dose curve)
[4] = molecular target: Estrogen receptor (Homo sapiens) (UniProt P03372); assay: qHTS assay to identify small molecule antagonists of the estrogen receptor alpha (ER-alpha) signaling pathway (AID 743069; active = well fitted curve in the direction sought with a large enough effect in the signal ratio in the repeat runs, not every such curve was filed as active; inconclusive = weak or mixed curves, or effect the other way; inactive = no such curve, though single readings can be large or run the other way; the % refers to the signal ratio; also: potency is read from the fitted curve at half-maximal effect)
How it was run: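 In this cell-based reporter format, GripTite HEK293 cells harbouring ER-alpha-UAS-bla were grown overnight with 2% charcoal-stripped FBS, dosed with DMSO-dissolved compounds, then challenged with 17beta-estradiol. After 18 hr at 37C, beta-lactamase activity was detected by FRET fluorescence.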

[5] = qHTS assay to identify small molecule antagonists of the estrogen receptor alpha (ER-alpha) signaling pathway - cell viability counter screen (AID 743074; calls by dose curve; also: nearly all actives have a fitted effect of over 45% in size; also: potency is read from the fitted curve at half-maximal effect)
[6] = molecular target: Estrogen receptor (Homo sapiens) (UniProt P03372); assay: qHTS assay to identify small molecule agonists of the estrogen receptor alpha (ER-alpha) signaling pathway (AID 743075; calls by dose curve)
[7] = molecular target: Estrogen receptor (Homo sapiens) (UniProt P03372); assay: qHTS assay to identify small molecule agonists of the estrogen receptor alpha (ER-alpha) signaling pathway using the BG1 cell line (AID 743079); conditions: BG1Luc4E2 cells, ERE-luciferase agonist, 22 h; activation: at 70.3 µM (top of the series); also: nearly all actives have a fitted effect of over 20% in size
[8] = qHTS assay to identify small molecule antagonists of the estrogen receptor alpha (ER-alpha) signaling pathway using the BG1 cell line (AID 743080; calls by dose curve;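 also: BG1 cells stimulated with 17beta-estradiol alongside compound; nearly all actives have a fitted effect of over 25% in size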; also: potency is read from the fitted curve at half-maximal effect)
How it was run: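 Quantitative HTS on the Tox21 10K library: BG1 cells with endogenous ER-alpha and ERE-luciferase reporter, 17beta-estradiol stimulation, 21.5 h compound exposure, luminescence endpoint with parallel fluorescence cytotoxicity counter-read.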

[9] = qHTS assay to identify small molecule antagonists of the estrogen receptor alpha (ER-alpha) signaling pathway using the BG1 cell line - cell viability counter screen (AID 743081);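 also: compound given together with 17beta-estradiol as the ER stimulus; nearly all actives have a fitted effect of over 45% in size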; also: potency is read from the fitted curve at half-maximal effect
Aromatase (Homo sapiens) = Aromatase (Homo sapiens) (UniProt P11511); assay: qHTS assay to identify aromatase inhibitors (AID 743083); also: nearly all actives have a fitted effect of over 55% in size; also: potency is read from the fitted curve at half-maximal effect
[10] = qHTS assay to identify aromatase inhibitors - cell viability counter screen (AID 743084);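 also: cells stimulated with testosterone during compound exposure; nearly all actives have a fitted effect of over 55% in size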; also: potency is read from the fitted curve at half-maximal effect
[11] = qHTS assay to identify small molecule that activate the aryl hydrocarbon receptor (AhR) signaling pathway - cell viability counter screen (AID 743086); also: nearly all actives have a fitted effect of over 45% in size; also: potency is read from the fitted curve at half-maximal effect
How it was run: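 HepG2-AhR-luc (HG2L7.5c1) cells, 4000/well, treated 24 h at 37 C with compound; viability measured as CellTiter-Fluor fluorescence after 30 min in the same wells as the luciferase read.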

[12] = qHTS assay to identify small molecule antagonists of the peroxisome proliferator-activated receptor gamma (PPARg) signaling pathway - cell viability counter screen (AID 743194); also: nearly all actives have a fitted effect of over 55% in size; also: potency is read from the fitted curve at half-maximal effect
How it was run: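 Cytotoxicity counter screen in PPARg-bla HEK293H cells, same wells as reporter assay. Compounds plus 50 nM rosiglitazone (final) for 17 h at 37 C, then viability read by CellTiter-Glo luminescence.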

[13] = qHTS assay for small molecule agonists of the antioxidant response element (ARE) signaling pathway (AID 743202; active = well fitted activation curve with a large enough effect in the signal ratio in the repeat runs, not every such curve was filed as active; inconclusive = weak or mixed curves, or effect the other way; inactive = no such curve, though single readings can be large or run the other way; the % refers to the signal ratio; also: potency is read from the fitted curve at half-maximal effect)
How it was run: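 HepG2 ARE-bla cells; 16 h treatment at 37 C; FRET-based beta-lactamase fluorescence read after 2 h substrate incubation at room temperature.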

[14] = qHTS assay for small molecule agonists of the antioxidant response element (ARE) signaling pathway - cell viability counter screen (AID 743203; calls by dose curve; also: nearly all actives have a fitted effect of over 55% in size; also: potency is read from the fitted curve at half-maximal effect)
How it was run: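 Viability counter screen: CellTiter-Glo luminescence, read after 30 min at room temperature, in ARE-bla HepG2 wells. Compound exposure lasted 16 h at 37C/5% CO2, following a 5 h pre-incubation of the cells after plating.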

[15] = qHTS assay for small molecule activators of the heat shock response signaling pathway - cell viability counter screen (AID 743209); also: nearly all actives have a fitted effect of over 50% in size
How it was run: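 Cytotoxicity counter screen run in the same wells as the heat-shock bla reporter assay: HeLa HSE-bla cells, 5 h compound exposure at 37 C, viability read by CellTiter-Glo luminescence.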

[16] = qHTS assay for small molecule activators of the heat shock response signaling pathway (AID 743210; active = well fitted activation curve with a large enough effect in the signal ratio in the repeat runs, with a control signal flat, not every such curve was filed as active; inconclusive = weak or mixed curves; the % refers to the signal ratio; also: potency is read from the fitted curve at half-maximal effect;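 as to activation: HeLa cells with beta-lactamase reporter driven by heat shock elements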)
How it was run: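 Following overnight attachment, HSE-bla HeLa cells received test compounds for 5 h at 37 C; beta-lactamase activity was then detected via FRET substrate fluorescence.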

[17] = molecular target: Aryl hydrocarbon receptor (Homo sapiens) (UniProt P35869); assay: qHTS assay to identify small molecule that activate the aryl hydrocarbon receptor (AhR) signaling pathway (AID 743085); also: nearly all actives have a fitted effect of over 15% in size; also: potency is read from the fitted curve at half-maximal effect;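 as to activation: HG2L7.5c1 human HepG2 liver cells with stably integrated DRE-driven firefly reporter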
How it was run: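 AhR agonist activity is inferred from enhanced light output of a DRE-controlled firefly luciferase reporter in HepG2 cells, measured with ONE-Glo following 24 h treatment at 37C.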

[18] = molecular target: Peroxisome proliferator-activated receptor gamma (Homo sapiens) (UniProt P37231); assay: qHTS assay to identify small molecule agonists of the peroxisome proliferator-activated receptor gamma (PPARg) signaling pathway (AID 743094; active = well fitted activation curve with a large enough effect in the signal ratio in the repeat runs, not every such curve was filed as active; inconclusive = weak or mixed curves, or effect the other way; inactive = no such curve, though single readings can be large or run the other way; the % refers to the signal ratio)
How it was run: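 Agonist activity was taken from a beta-lactamase reporter (FRET substrate, 1 h at room temperature) in HEK293H cells carrying a PPARg UAS-bla construct. Compounds in DMSO were incubated 17 h at 37C after a 5 h cell pre-incubation.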

[19] = molecular target: Peroxisome proliferator-activated receptor gamma (Homo sapiens) (UniProt P37231); assay: qHTS assay to identify small molecule antagonists of the peroxisome proliferator-activated receptor gamma (PPARg) signaling pathway (AID 743191; calls by dose curve; also: nearly all actives have a fitted effect of over 30% in size)
How it was run: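 GeneBLAzer PPARg UAS-bla HEK293H cells, 5 h post-plating, exposed to compounds 17 h at 37C. LiveBLAzer B/G FRET substrate added for 1 h at room temperature; beta-lactamase reporter read by fluorescence intensity.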

Aromatase (Homo sapiens), sequence (P11511 whole entry, looked up): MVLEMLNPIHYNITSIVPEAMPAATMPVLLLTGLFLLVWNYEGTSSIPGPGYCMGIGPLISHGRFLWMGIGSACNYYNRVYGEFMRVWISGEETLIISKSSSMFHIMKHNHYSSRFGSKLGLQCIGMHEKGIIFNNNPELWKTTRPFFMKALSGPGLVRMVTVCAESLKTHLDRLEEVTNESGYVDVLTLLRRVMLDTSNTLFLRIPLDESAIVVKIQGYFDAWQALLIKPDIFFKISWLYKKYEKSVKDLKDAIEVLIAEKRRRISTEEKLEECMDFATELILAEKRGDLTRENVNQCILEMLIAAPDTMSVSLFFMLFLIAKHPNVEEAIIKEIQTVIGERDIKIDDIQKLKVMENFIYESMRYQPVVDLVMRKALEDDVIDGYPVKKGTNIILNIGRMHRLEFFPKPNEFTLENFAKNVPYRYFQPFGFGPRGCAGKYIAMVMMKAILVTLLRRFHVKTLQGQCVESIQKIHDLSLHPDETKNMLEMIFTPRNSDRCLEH
Estrogen receptor (Homo sapiens), sequence (P03372 whole entry, looked up): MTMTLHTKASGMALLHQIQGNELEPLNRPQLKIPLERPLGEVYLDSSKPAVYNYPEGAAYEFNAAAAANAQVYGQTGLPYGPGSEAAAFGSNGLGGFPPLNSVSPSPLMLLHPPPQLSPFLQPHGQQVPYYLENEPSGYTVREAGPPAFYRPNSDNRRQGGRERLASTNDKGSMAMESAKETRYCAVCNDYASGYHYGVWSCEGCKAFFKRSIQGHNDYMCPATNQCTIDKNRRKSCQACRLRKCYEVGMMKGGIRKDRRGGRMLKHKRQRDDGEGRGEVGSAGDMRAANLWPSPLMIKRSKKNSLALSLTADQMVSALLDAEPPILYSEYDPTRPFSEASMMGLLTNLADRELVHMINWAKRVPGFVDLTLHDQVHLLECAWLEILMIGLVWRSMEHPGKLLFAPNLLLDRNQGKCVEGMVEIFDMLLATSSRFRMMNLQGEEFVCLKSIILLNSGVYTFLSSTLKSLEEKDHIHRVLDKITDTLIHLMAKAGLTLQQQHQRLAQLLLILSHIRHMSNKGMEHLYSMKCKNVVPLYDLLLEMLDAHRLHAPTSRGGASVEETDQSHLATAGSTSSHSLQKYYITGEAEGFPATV
Peroxisome proliferator-activated receptor gamma (Homo sapiens), sequence (P37231 whole entry, looked up): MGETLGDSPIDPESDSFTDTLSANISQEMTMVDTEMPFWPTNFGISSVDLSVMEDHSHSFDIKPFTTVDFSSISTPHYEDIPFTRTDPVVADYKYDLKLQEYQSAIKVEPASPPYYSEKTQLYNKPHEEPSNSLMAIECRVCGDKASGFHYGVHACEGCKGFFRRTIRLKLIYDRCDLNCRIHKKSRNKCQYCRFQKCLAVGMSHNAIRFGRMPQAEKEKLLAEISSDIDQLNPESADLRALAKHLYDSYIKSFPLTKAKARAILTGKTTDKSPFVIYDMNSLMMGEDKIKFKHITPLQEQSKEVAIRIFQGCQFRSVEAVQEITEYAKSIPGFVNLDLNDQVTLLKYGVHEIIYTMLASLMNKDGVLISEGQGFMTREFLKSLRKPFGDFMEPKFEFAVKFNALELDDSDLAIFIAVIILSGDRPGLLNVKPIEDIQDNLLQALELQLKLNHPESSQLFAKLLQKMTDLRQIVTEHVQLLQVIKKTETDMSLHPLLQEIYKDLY
Aryl hydrocarbon receptor (Homo sapiens), sequence (P35869 whole entry, looked up): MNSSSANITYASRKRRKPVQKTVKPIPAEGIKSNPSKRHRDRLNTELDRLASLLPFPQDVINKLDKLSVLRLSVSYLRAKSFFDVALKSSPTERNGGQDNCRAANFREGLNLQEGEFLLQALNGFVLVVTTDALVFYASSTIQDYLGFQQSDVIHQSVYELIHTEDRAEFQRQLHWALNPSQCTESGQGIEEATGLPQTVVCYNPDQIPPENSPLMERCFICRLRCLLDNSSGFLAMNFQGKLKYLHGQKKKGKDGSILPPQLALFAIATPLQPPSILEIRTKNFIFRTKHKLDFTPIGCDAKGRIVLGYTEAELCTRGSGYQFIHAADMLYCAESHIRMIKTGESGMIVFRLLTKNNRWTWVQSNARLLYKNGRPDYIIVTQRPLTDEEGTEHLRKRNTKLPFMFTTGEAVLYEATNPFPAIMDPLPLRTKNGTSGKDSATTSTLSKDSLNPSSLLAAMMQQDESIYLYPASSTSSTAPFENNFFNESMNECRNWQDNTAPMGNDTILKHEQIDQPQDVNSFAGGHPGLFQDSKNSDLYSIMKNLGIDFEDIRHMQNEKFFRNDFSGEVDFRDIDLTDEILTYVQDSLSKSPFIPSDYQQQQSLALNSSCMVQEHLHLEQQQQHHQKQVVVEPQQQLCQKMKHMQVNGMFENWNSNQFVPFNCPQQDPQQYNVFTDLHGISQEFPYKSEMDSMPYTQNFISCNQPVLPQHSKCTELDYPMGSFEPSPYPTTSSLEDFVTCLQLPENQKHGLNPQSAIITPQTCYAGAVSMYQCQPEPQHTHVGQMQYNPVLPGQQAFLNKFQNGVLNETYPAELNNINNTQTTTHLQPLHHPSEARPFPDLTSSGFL

Structure (SMILES)	Potency [1]	Potency [2]	outcome [3]	Potency [4]	Potency [5]	Potency [6]	Potency [7]	Potency [8]	Potency [9]	Potency (Aromatase (Homo sapiens))	Potency [10]	Potency [11]	Potency [12]	Potency [13]	Potency [14]	Potency [15]	Potency [16]	Potency [17]	Potency [18]	Potency [19]
COC(=O)CCS	inactive	inactive	inactive	inactive	inactive	inactive	inactive	inactive	inactive	inactive	inactive	inactive	inactive	inactive	inactive	inactive	inactive			
C=C(C)C(=O)OCCCCCCCCCCCCC	inactive	inactive	inactive	inactive	inactive	inactive	inactive	inactive	inactive	inactive	inactive	inactive	inactive	inactive	inactive	inactive	inactive	inactive	inactive	
Nc1ncnc2c1ncn2[C@H]1CC[C@@H](CO)O1	inactive	inactive	inactive	inactive	inactive	inactive	inactive	inactive	inactive	inactive	inactive	inactive	inactive	inactive	inactive	inactive	inactive		inactive	
CCCC(=O)C(=O)O	inactive	inactive	inactive	inactive	inactive	inactive	inactive	inactive	inactive	inactive		inactive	inactive		inactive	inactive	inactive	inactive		
O=C1NC(=O)c2cc([N+](=O)[O-])ccc21	inactive	inactive	inactive	inactive	inactive	inactive	inactive	inactive	inactive	inactive		inactive	inactive		inactive	inactive	inactive	inactive	inactive	
Cc1cc(C)c(N)cc1C	inactive	inactive	inactive	inactive	inactive	inactive	inactive	inactive	inactive		inactive	inactive	inactive	inactive	inactive	inactive	inactive		inactive	
Oc1cc2c(cc1O)[C@H]1c3ccc(O)c(O)c3OC[C@@]1(O)C2	61.9 µM (active)	49.2 µM (active)	inactive	inactive	inactive	inactive			49.2 µM (active)	24.6 µM (active)	24.6 µM (active)	27.6 µM (active)			inactive	inactive			inactive	
CCC1(CO)COCOC1	inactive	inactive	inactive	inactive		inactive	inactive	inactive	inactive	inactive	inactive	inactive	inactive		inactive	inactive		inactive		
CCOC(C)=O	inactive	inactive	inactive	inactive	inactive	inactive	inactive	inactive	inactive	inactive	inactive	inactive	inactive	inactive		inactive	inactive		inactive	inactive
C=C1C[C@@]23CC[C@H]4[C@@](C)(CCC[C@@]4(C)C(=O)O[C@@H]4O[C@H](CO)[C@@H](O)[C@H](O)[C@H]4O)[C@@H]2CC[C@]1(O[C@@H]1O[C@H](CO)[C@@H](O)[C@H](O[C@@H]2O[C@H](CO)[C@@H](O)[C@H](O)[C@H]2O)[C@H]1O[C@@H]1O[C@H](CO)[C@@H](O)[C@H](O)[C@H]1O)C3	inactive	inactive	inactive	inactive	inactive	inactive	inactive	inactive		inactive	inactive	inactive	inactive	inactive	inactive	inactive	inactive	inactive	inactive	
O[C@@H]1CO[C@H]2[C@@H]1OC[C@@H]2O	inactive	inactive	inactive	inactive	inactive	inactive	inactive	inactive	inactive	inactive	inactive	inactive	inactive	inactive	inactive	inactive	inactive	inactive	inactive	inactive
COc1cc(Nc2c(C#N)cnc3cc(OCCCN4CCN(C)CC4)c(OC)cc23)c(Cl)cc1Cl	11.9 µM (active)	9.44 µM (active)			26.8 µM (active)					26.6 µM (active)		13.3 µM (active)	21.1 µM (active)		18.8 µM (active)	inactive		inactive		
CC(=O)[C@H]1[C@H](C#N)C[C@H]2[C@@H]3CC=C4C[C@@H](O)CC[C@]4(C)[C@H]3CC[C@@]21C	inactive		inactive		inactive	inactive		inactive	inactive	inactive	inactive	inactive	inactive	33.1 µM (active)	inactive	inactive	inactive	inactive	inactive	
CCC1CO1 (configuration not stated)	inactive	inactive	inactive						inactive	inactive	inactive	inactive		inactive	inactive	inactive	inactive	inactive	inactive	
OCCN1CCN(CCCN2c3ccccc3Sc3ccc(Cl)cc32)CC1	3.59 µM (active)	5.07 µM (active)		inactive	inactive	inactive	inactive	inactive	inactive	inactive					29.8 µM (active)	inactive	inactive		inactive	
C=C(C)[C@@H]1CCC2=CCC[C@@H](C)[C@]2(C)C1	inactive		inactive	inactive	inactive	inactive		inactive	inactive		inactive	inactive							inactive	inactive
c1cc(N(CC2CO2)CC2CO2)ccc1Cc1ccc(N(CC2CO2)CC2CO2)cc1 (configuration not stated)	13.7 µM (active)	8.63 µM (active)	inactive		inactive					30.6 µM (active)	27.3 µM (active)	54.5 µM (active)				inactive				
CCOC(=O)c1ccc(C#Cc2ccc3c(c2)C(C)(C)CCS3)nc1	inactive	inactive	inactive		inactive				inactive		inactive	inactive	inactive	26.6 µM (active)		inactive		inactive		
Clc1cc(Cl)nc(Cl)n1	inactive	inactive	inactive		inactive				inactive	inactive	inactive	inactive	49.6 µM (active)			inactive	inactive			
COC(=O)C1=C(C)NC(C)=C(C(=O)O[C@@H]2CCCN(Cc3ccccc3)C2)[C@@H]1c1cccc([N+](=O)[O-])c1	26.6 µM (active)	11.9 µM (active)		26.8 µM [inhibitor] (active)	inactive	inactive	inactive	inactive		29.8 µM (active)	inactive		inactive			inactive	inactive			
CC1=C(Br)C(=O)C(Br)=C/C1=C(/c1ccccc1S(=O)(=O)O)c1cc(Br)c(O)c(Br)c1C	46.6 µM (active)	18.6 µM (active)	inactive						37 µM (active)	18.6 µM (active)	23.4 µM (active)	18.6 µM (active)	inactive	inactive	inactive	inactive	inactive	inactive	inactive	
CC[C@]1(O)C[C@H]2CN(CCc3c([nH]c4ccccc34)[C@@](C(=O)OC)(c3cc4c(cc3OC)N(C=O)[C@H]3[C@@](O)(C(=O)OC)[C@H](OC(C)=O)[C@]5(CC)C=CCN6CC[C@]43[C@@H]65)C2)C1	0.106 µM (active)	0.0944 µM (active)	inactive					0.0531 µM (active)	inactive	inactive		inactive	inactive			inactive	inactive	inactive		
O=[N+]([O-])c1cc(C2CCCCC2)c(O)c([N+](=O)[O-])c1	9.66 µM (active)	3.85 µM (active)		6.15 µM [inconclusive] (active)		inactive			6.09 µM (active)	17.2 µM (active)	17.2 µM (active)	30.5 µM (active)			24.3 µM (active)	inactive		inactive		
CN1C[C@H](C(=O)N[C@]2(C)O[C@@]3(O)[C@@H]4CCCN4C(=O)[C@H](Cc4ccccc4)N3C2=O)C[C@@H]2c3cccc4[nH]cc(c34)C[C@H]21	21.1 µM (active)	26.6 µM (active)		inactive	inactive	inactive		inactive	inactive	inactive	inactive		29.8 µM (active)		29.8 µM (active)	inactive	inactive	inactive		
O=c1cc(-c2ccccc2)oc2cc(O)cc(O)c12	54.5 µM (active)	54.5 µM (active)	inactive		inactive				inactive				inactive		inactive			12.2 µM (active)		
CCCCC(CC)COP(=O)(O)O (configuration not stated)	inactive		inactive	39.6 µM [inconclusive] (active)	inactive	inactive	inactive	inactive	inactive	inactive	inactive	inactive	inactive		inactive	inactive	inactive			
CCC(C)COC(=O)CC(C)C (configuration not stated)	inactive		inactive	inactive	inactive	inactive	inactive	inactive	inactive	inactive	inactive	inactive			inactive	inactive	inactive	inactive		
CC(C)(c1ccccc1)c1ccccc1	inactive	inactive	inactive		inactive				inactive	inactive		inactive	inactive	inactive	inactive	inactive	inactive		inactive	
COc1ccccc1NC(=O)c1cc2ccccc2cc1O	inactive	17.2 µM (active)	inactive			inactive				24.3 µM (active)			17.4 µM (active)				50.9 µM (active)	3.06 µM (active)	inactive	
